# Sampled rows, rich in hits. Any-hit rate of the full collection: about 2.9%.
# SNCA expr inhib – Primary qHTS assay for inhibitors of alpha-synuclein gene (SNCA) expression; Potency, µM (titrated, usually from 57.2 µM), inactives show at the top dose activity change, negative = inhibition, usual class: inhibitors; HEK-293 SNCA-luciferase knock-in, luminescence, 24 h; AID 1671194, 2021; 140,000 compounds, 0.17% hits;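 also: potency is read from the fitted curve at half-maximal effect; plate controls were DMSO cells for no effect and cell-free wells for full effect; nearly all actives have a fitted effect of over 45% in size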
# IP6K1 inh – Primary qHTS assay for small molecule inhibitors of Inositol hexaphosphate kinase 1 (IP6K1) | 140,000 compounds, 0.81% hits | Inositol hexakisphosphate kinase 1 (Homo sapiens), Q92551 | AID 1645851, 2021 | activity change, % (series mostly up to about 58 µM) | IP6K1 kinase, ADP-Glo luminescence, 2 h; active compounds read low; in the data active = activity change below about -25%; also: % is scaled to controls: 0 for no effect and ±100 for the full control effect
# Target sequence (Q92551 whole entry, looked up): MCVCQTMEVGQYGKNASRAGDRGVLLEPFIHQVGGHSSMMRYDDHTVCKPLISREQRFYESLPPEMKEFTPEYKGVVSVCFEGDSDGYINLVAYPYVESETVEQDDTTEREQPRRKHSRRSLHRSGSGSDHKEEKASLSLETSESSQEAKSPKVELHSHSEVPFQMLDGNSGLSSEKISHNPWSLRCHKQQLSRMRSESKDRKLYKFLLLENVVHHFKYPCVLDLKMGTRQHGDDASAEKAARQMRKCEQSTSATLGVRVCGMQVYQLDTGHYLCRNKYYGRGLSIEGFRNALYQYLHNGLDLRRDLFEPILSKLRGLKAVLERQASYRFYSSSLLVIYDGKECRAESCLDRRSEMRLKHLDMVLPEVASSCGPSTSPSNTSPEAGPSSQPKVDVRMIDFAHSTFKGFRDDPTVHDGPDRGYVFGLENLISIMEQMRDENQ
#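 ADP-Glo luminescence measures ADP made by human IP6K1 during a 2 h RT reaction with ATP/IP6 (mix at 1.3 mM/130 uM); top library doses 57.5 and 19.1 uM final.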
# HEK293 viab – GF-AFC viability counterscreen for inhibitors of alpha-synuclein gene (SNCA) expression; Potency, µM (titrated, usually from 57.1 µM), without a hit: at the highest dose activity change, negative = cytotoxicity, hits mostly cytotoxic; 150,000 compounds, 0.12% hits; AID 1671193, 2021; HEK-293-SNCA-luc viability, GF-AFC fluorescence, 24 h;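 also: potency is read from the fitted curve at half-maximal effect; 0% = DMSO-treated cells and -100% = medium-only wells without cells; nearly all actives have a fitted effect of over 30% in size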
#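 HEK-293-SNCA-luc cells (1500/well) plated 24 h, then exposed 24 h to a dilution series; GF-AFC added 30 min at 37C, fluorescence 405/540 nm; normalised to medium-only and DMSO wells, Hill fit.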
# KDM5B inh – Primary screen for KDM5B Histone Demethylases FDH-coupled qHTS; KDM5B demethylase, FDH-coupled NADH fluorescence (FDH is formaldehyde dehydrogenase); Potency, µM (titrated, usually from 57.7 µM), hits mostly inhibitors; 220,000 compounds, 2.6% hits; AID 1347165, 2019; also: potency is read from the fitted curve at half-maximal effect; 0% is about no effect; nearly all actives have a fitted effect of over 70% in size
#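 qHTS format, multiple compound concentrations. Buffer 50 mM HEPES pH 7.5/0.01% Tween-20; 200 nM KDM5BΔAP final; 10 min compound preincubation; substrate-mix levels 12.5 µM peptide, 25 µM α-KG, 0.25 mM NAD⁺; 30 min RT; ΔRFU.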
# An asterisk follows results filed as active; i = inactive; ? = inconclusive; / = not tested or not shown; [ ] = remark or other dose. Unless noted, calls follow the shape of the dose curve; as a rule, active = well fitted curve in the direction sought with a large enough effect; inconclusive = small, poorly fitted or top-dose-only effect, or another doubt; inactive = no such curve, though single readings can be large; an effect the other way counts as inactive or inconclusive.
SMILES,SNCA expr inhib,IP6K1 inh,HEK293 viab,KDM5B inh
CN(Cc1cccnc1)Cc1nc(C2(O)CCN(Cc3ccc(C(F)(F)F)cc3)CC2)cs1,?,-3,-22%,i
Fc1ccc(Cc2noc(-c3nc(-c4ccc5c(c4)OCO5)no3)n2)cc1,0%,0,-2%,?
COc1ccc(-c2ccnc(-c3nnc(C)n3C(C)C)c2)cc1OC,-1%[87.6 µM],-7,2%[87.6 µM],35µM*
Cc1ccccc1C(=O)N1CCc2nc3cc[nH]n3c(=O)c2C1,-6%,4,-3%,28µM*
COc1ccc(-c2cn(C)c(=O)n3cc(CN4CC[S+](=O)([O-])CC4)nc23)cc1OC,28%[87.6 µM],-13,11%[87.6 µM],35µM*
O=C(Cc1c[nH]c2ncc(-c3cccc(CO)c3)cc12)NCc1cccnc1,28%[87.6 µM],-10,-4%[87.6 µM],32µM*
O=C(c1cc(C2CC2)nc2onc(C3CCNCC3)c12)N1CCOCC1,-5%,1,5%,56µM*
O=C(NCc1cccc(C(F)(F)F)c1)C1CCCN(c2ccnc3ccnn23)C1 (centres undefined),-11%,-5,-12%,/
CC1(COc2ccccc2)COc2ccc(C(=O)Nc3ccccc3)cc2N1 (centres undefined),82%[87.6 µM],16,-6%[87.6 µM],?
Cn1ncc2c(NCCc3cn4ccccc4n3)nc(C3CCCC3)nc21,-5%,17,4%,20µM*
COc1ccc(-c2cc(C(=O)NC3CCNCC3)c3c(C)nn(-c4ccccc4)c3n2)cc1,?,1,?,79µM*
Cc1c(-c2ccccc2)[nH]c2c(CNC(=O)CN3C(=O)CNC3=O)cc(Cl)cc12,74%,-8,-10%,?
Cn1cc(-c2cnc3[nH]cc(CC(=O)NCc4cccc(F)c4)c3c2)cn1,21%[87.6 µM],-16,-1%[87.6 µM],32µM*
CN(c1cc(=O)c2ccnc(-c3cccc(CO)c3)c2o1)C1CCOCC1,25%[87.6 µM],-19,3%[87.6 µM],40µM*
CC(CCc1ccccc1)NC(=O)Cn1ccn2nc3c(c2c1=O)CCCC3 (centres undefined),4%,-4,-1%,20µM*
COc1cccc(CN(C)C(=O)CN2CCC(c3nc4ccccc4s3)CC2)c1OC,/,/,/,i
Cc1ccc(NC(=O)Cn2ccn3nc(-c4ccc(F)cc4)c(CO)c3c2=O)c(C)c1,-26%,-5,-10%,?
COc1ccc(C(=O)NCc2nnc3c(-c4nc(C(C)C)no4)cccn23)cc1F,-5%,4,0%,32µM*
CN(C)c1ccc(C(=O)/C=C/c2cccs2)cc1,/,/,/,i
CCCOc1ccc(C2=NC(c3ccncc3)=Nc3ccc(C)cc3N2)cc1,-7%,-10,-7%,i
COC[C@@H]1CN(c2ncccn2)C[C@H]1C(=O)N1CCOCC1,6%,14,-11%,25µM*
Cc1c(-c2ccccc2)oc2c(C(=O)OCC(=O)OC(C)(C)C)cccc2c1=O,/,/,/,i
CCc1nnc(NC(=O)c2nnn(-c3ccccc3OC)c2C)s1,/,/,/,i
COc1nc2nc(CCc3ccccc3)n(C)c2cc1-c1ccnn1C,-17%[87.6 µM],9,4%[87.6 µM],40µM*
Cc1nc(-c2ccccc2OC2CN(C(=O)c3ccoc3)C2)no1,42%,-5,5%,i
SMILES,SNCA expr inhib,IP6K1 inh,HEK293 viab,KDM5B inh
Cc1oc2c(c1C(=O)NC1CCN(C)CC1)CN(Cc1ccc(F)cc1)CC2,-7%,1,-4%,?
COc1ccc(C(=O)N2CCN(c3ccnc4ccnn34)CC2)cc1,6%[87.6 µM],5,2%[87.6 µM],/
Cc1nc2nc(CC(=O)Nc3ccccc3F)nn2c(C)c1Cc1ccccc1Cl,/,/,/,i
Cn1cnc2cc(-c3ccc(N4CCOCC4)cc3)cc(C(=O)NCc3cccnc3)c21,13%[87.6 µM],-1,-8%[87.6 µM],?
Cc1cn2nc(C(=O)NCC(C)C)cc2c(N2CCCC2)n1,0%,14,6%,28µM*
O=C1NCCCCCCN(Cc2ccccc2)[C@H]2CCC[C@@H]12,-16%,9,6%,8.9µM*
COc1ncccc1-c1cnc2[nH]cc(CC(=O)NC3CC3)c2c1,42%[87.6 µM],-16,-15%[87.6 µM],?
Cc1ccc(-c2ccc3c(n2)CN(C)C(=O)CO3)cc1,90%[87.6 µM],-10,4%[87.6 µM],i
O=C1CC2CCN(C(=O)c3ccc(F)cc3)CC2CCN1 (centres undefined),-6%[87.6 µM],-10,-3%[87.6 µM],i
Cc1cc(C)c([S+](=O)([O-])c2nnn3c2nc(N2CCC(F)CC2)c2ccccc23)c(C)c1,28%,8,0%,79µM*
N#Cc1ccc(OC(=O)c2cc(-c3ccc(Cl)cc3)on2)cc1,-5%,2,5%,i
COc1ccccc1N1CCN(C(=O)c2c3c(nc4ccccc24)C(=O)N(C2CCCCC2)C3)CC1,18%,0,-8%,i
O[C@@H]1CN(Cc2ccc(-n3cccn3)cc2)CC[C@H]1c1ccc(F)cc1,3%,-2,-8%,?
O=C(CNC(=O)c1ccc(-c2cnc3ccccc3c2)cc1)NCc1ccccc1,/,7,/,/
O=C(c1ccoc1)N1CCC(Nc2cccn3ncnc23)CC1,-11%,13,2%,13µM*
CN1CCOc2c(C(=O)NCc3cccnc3)cc(-c3ccccc3)cc21,-18%[87.6 µM],-14,-26%[87.6 µM],28µM*
O=C(NC1CCN(c2nc3ncccc3o2)CC1)c1ccccc1,5%[87.6 µM],-3,-15%[87.6 µM],35µM*
Cc1ccc(-c2cn3c(n2)CO[C@@H](CNC(=O)c2ccccc2)C3)cc1,41%[87.6 µM],15,-5%[87.6 µM],32µM*
Cc1cc(C[C@@H]2COC[C@@H]2NC(=O)COc2cccc(C)c2C)on1,-28%,2,4%,20µM*
Cc1ccc(-n2ncc3c(N4CCC(Cc5ccccc5)CC4)ncnc32)cc1,-8%,10,-6%,i
O=C(Cn1cc(SCc2cccc(F)c2)c2ccccc21)N1CCOCC1,100%,-1,-23%,?
O=C(c1n[nH]c2c1CCCC2)N1CCc2c(nc3cc(-c4ccccc4)[nH]n3c2=O)C1,-19%,48,-4%,16µM*
COc1ccccc1CNC(=O)CSc1nc(-c2cccs2)nc2ccccc12,/,/,/,i
COc1cccc(C(=O)NC2CCN(C(=O)c3ccc(-c4ccccc4OC)cc3)CC2)c1,1%,-8,8%[12.5 µM],/
Cn1c(=O)c2c(-c3ccccc3)n(CCCO)cc2n(C)c1=O,48%,2,-14%,?
Cc1noc(C)c1[S+](=O)([O-])N1CC2(C1)NC(=O)c1ccccc1O2,16%[87.6 µM],-4,5%[87.6 µM],i

# Compound activity as filed in PubChem.
